# Legend:
# Conditions in all cases: concentration: 1 μM, replicates: in singlicate; n = 1
# MTOR = tested on: MTOR
# MUSK = tested on: MUSK
# MYLK2 = tested on: MYLK2
# MYLK4 = tested on: MYLK4
# MYLK = tested on: MYLK
# MYO3A = tested on: MYO3A
# MYO3B = tested on: MYO3B
# NDR1 = tested on: T1, NDR1
# T1 construct: gene STK38
# NDR2 = tested on: NDR2
# NEK10 = tested on: NEK10
# 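Also: KINOMEscan kinase panel screen.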
Compound,%Inh (MTOR),%Inh (MUSK),%Inh (MYLK2),%Inh (MYLK4),%Inh (MYLK),%Inh (MYO3A),%Inh (MYO3B),%Inh (NDR1),%Inh (NDR2),%Inh (NEK10)
O=C(O)C(F)(F)F.O=c1[nH]ccc2nc(N[C@@H]3CCNC3)nc(Nc3cc(Cl)cc(Cl)c3)c12 [GSK2188764],9%,3%,50%,36%,92.4%,59%,0%,82%,68%,81%
c1ccc(Oc2ccc(Nc3ccnc4cc(-c5ccc(CN6CCCCC6)o5)ccc34)cc2)nc1 [GW567143],2%,24%,0%,0%,0%,0%,14%,0%,0%,1%
CCn1c(-c2nonc2N)nc2c(-c3ccccc3)ncc(OCCCN)c21.O=C(O)C(F)(F)F.O=C(O)C(F)(F)F [GSK260205],20%,0%,0%,0%,33%,27%,0%,23%,0%,9%
Cn1cc(-c2ccc3c(c2)CCN3C(=O)Cc2cc(F)cc(F)c2F)c2c(N)ncnc21 [GSK2634140],15%,28%,82%,0%,11%,38%,1%,0%,0%,10%
CN(C)c1ncnc2nc[nH]c12 [SKF-31736],54%,14%,0%,30%,0%,0%,0%,35%,24%,21%
O=C(Nc1n[nH]c2nc(-c3ccccc3)ccc12)C1CC1 [SB-708999],0%,13%,86%,11%,30%,25%,0%,0%,13%,0%
COc1ccc(C2=C(Nc3cccc(O)c3)C(=O)NC2=O)cc1 [SB-390766],31%,3%,12%,4%,3%,0%,0%,9%,0%,42%
Cc1ccc(NC(=O)c2ccnc(N3CCCCC3)c2)cc1-c1ccc(C(=O)NCC2CC2)cc1 [GW775610],9%,0%,15%,0%,0%,0%,3%,0%,5%,0%
Cl.Cl.NCC(NC(=O)c1cc(-c2cccnc2)c(-c2ccnc3[nH]ccc23)s1)c1ccccc1 (centres unmarked) [GSK1323434],10%,18%,15%,98.2%,23%,39%,0%,67%,13%,79%
CCNc1nccc(-c2c(-c3ccc(F)cc3)ncn2C2CCN(C)CC2)n1,0%,97.7%,0%,0%,0%,5%,0%,3%,5%,0%
O=C(Nc1c(F)cccc1F)c1cc(C(=O)c2ccccc2F)c[nH]1 [GSK1326180],18%,0%,4%,6%,0%,0%,0%,0%,2%,9%
CC(=O)Nc1cn2nc(Oc3cccc(NC(=O)c4cccc(C(F)(F)F)c4)c3)ccc2n1,11%,21%,0%,3%,44%,5%,9%,8%,0%,0%
Cc1cccc(Nc2nc(NCCN)ncc2C(N)=O)c1 [GSK1292139],12%,6%,5%,94.3%,8%,5%,0%,21%,25%,47%
Fc1cc(Cl)ccc1Nc1ccnc2cc(-c3ccc(CN4CCOCC4)o3)ccc12 [GW560109],1%,0%,8%,1%,47%,0%,1%,0%,0%,0%
O=C(Nc1n[nH]c2nc(-c3ccccc3O)ccc12)C1CC1 [SB-711880],16%,0%,85%,0%,28%,36%,1%,6%,0%,0%
Cl.O=C(Nc1ccc(Oc2ccc3[nH]c(NC(=O)c4ccco4)nc3c2)cc1)Nc1cc(C(F)(F)F)ccc1F [GW683134],5%,98.6%,75%,3%,0%,0%,9%,0%,0%,0%
COc1cccc2c(-c3ccncc3)c(-c3ccc(F)cc3)nn12 [GW468513],20%,21%,0%,0%,12%,4%,0%,8%,0%,0%
O=C(Nc1n[nH]c2cc(-c3cccs3)ccc12)C1CC1 [SB-731284],42%,0%,87%,24%,52%,0%,0%,27%,0%,27%
Cc1ccc(-c2ccc3occ(-c4ccc(S(C)=O)cc4)c3c2)nn1 (centres unmarked),17%,3%,11%,0%,0%,0%,1%,2%,15%,25%
Cc1ccc(NC(=O)c2ccc(Cl)c(Cl)c2)cc1-c1ccc(C(=O)Nc2ccncc2)cc1 [GSK1398460],0%,6%,0%,5%,27%,0%,0%,14%,0%,0%
Cn1cc(-c2cnc(N)c3c(-c4ccc5c(c4)CCN5C(=O)Cc4ccccc4)csc23)cn1 [GSK2593074],0%,24%,55%,0%,4%,0%,45%,10%,2%,22%
Cn1cc(-c2ccc3c(c2)CCN3C(=O)Cc2cc(F)cc(C(F)(F)F)c2)c2c(N)ncnc21 [GSK2635225],35%,28%,27%,1%,12%,42%,0%,25%,13%,6%
CN(C)CCOc1ccc(-c2cc(-c3ccc(Cl)c(O)c3)c(-c3ccncc3)[nH]2)cc1.Cl.Cl [SB-684387],19%,0%,28%,9%,18%,39%,13%,35%,42%,0%

# Source: PMC5540273 (PLoS ONE, 2017)
